# Source: PubChem BioAssay (NCI)
# Where “and” joins values, the source holds several entries; their conditions need not be identical. Equal entries are not always repeated. The panel holds about 79,000 compounds, 15% with a hit somewhere; the sample as a whole holds those more often. The source holds several records for some structures; these can differ, active in one and inactive in another. Calls of active or inactive are those of the source. Cut-off read from the data, not from the text of the source: active = growth inhibition above about 70%; inactive = the rest.
# What was measured:
# [1] = NCI Yeast Anticancer Drug Screen. Data for the rad50 strain (AID 155);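 note: 0% = growth of vehicle-only cultures of the same strain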; details: S. cerevisiae rad50 strain growth inhibition, stronger effect = higher value
# Method in brief: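 Growth of the mutant yeast was measured after compound exposure and referenced to vehicle-treated cultures.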
# [2] = NCI Yeast Anticancer Drug Screen. Data for the mec2-1 strain (AID 157); details: S. cerevisiae mec2-1 strain, stronger effect = higher value
# Method in brief: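 Vehicle-treated cultures served as reference for growth inhibition of compound-exposed mec2-1 yeast.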
# [3] = NCI Yeast Anticancer Drug Screen. Data for the sgs1 mgt1 strain (AID 161);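 note: 0% = growth of cultures given vehicle only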; details: S. cerevisiae sgs1 mgt1 strain, stronger effect = higher value
# Method in brief: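 Mutant yeast exposed to compound; growth scored against vehicle-only wells.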
# [4] = NCI Yeast Anticancer Drug Screen. Data for the cln2 rad14 strain (AID 165);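 note: 0% = growth equal to vehicle treated cultures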; details: S. cerevisiae cln2 rad14 strain, stronger effect = higher value
# Method in brief: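 Each compound was tested on cln2 rad14 yeast. Inhibition of growth was calculated against vehicle-exposed controls.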
# [5] = NCI Yeast Anticancer Drug Screen. Data for the bub3 strain (AID 167); details: S. cerevisiae bub3 mutant strain, stronger effect = higher value
# Method in brief: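 Whole-cell yeast assay. The mutant strain was incubated with compounds, and growth inhibition was determined by comparison with vehicle-treated cells.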
# [6] = NCI Yeast Anticancer Drug Screen. Data for the mlh1 rad18 strain (AID 175); details: S. cerevisiae mlh1 rad18 strain growth inhibition, stronger effect = higher value
# Method in brief: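 Vehicle-treated cultures served as the reference for growth inhibition in a yeast strain carrying DNA damage repair alterations exposed to each compound.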
# [7] = at 5.0 µM (retest, dose inferred, filed as 0.5)
# [8] = at 50.0 µM (retest, dose inferred, filed as 5.0)
Structure (SMILES),"growth inhibition [1, 7]","growth inhibition [1, 8]",growth inhibition ([1]; at 50.0 µM),"growth inhibition [2, 7]","growth inhibition [2, 8]",growth inhibition ([2]; at 50.0 µM),"growth inhibition [3, 7]","growth inhibition [3, 8]",growth inhibition ([3]; at 50.0 µM),"growth inhibition [4, 7]","growth inhibition [4, 8]",growth inhibition ([4]; at 50.0 µM),"growth inhibition [5, 7]","growth inhibition [5, 8]",growth inhibition ([5]; at 50.0 µM),"growth inhibition [6, 7]","growth inhibition [6, 8]",growth inhibition ([6]; at 50.0 µM)
O=[N+]([O-])c1ccc2c[n+]3ccccc3cc2c1,21% (inactive),84% (active),80.3% (active),4% (inactive),50% (inactive),5.3% (inactive),2% (inactive),56% (inactive),36.2% (inactive),1% (inactive),43% (inactive),-17.4% (inactive),-5% (inactive),56% (inactive),3.8% (inactive),12% (inactive),86% (active),62% (inactive)
[C-]#[O+].[C-]#[O+].[Ir].[O-]c1ccc2ccccc2c1N=Nc1ccccc1,-4% (inactive),-4% (inactive),74.5% (active),-11% (inactive),-11% (inactive),69.5% (inactive),15% (inactive),15% (inactive),62.1% (inactive),-2% (inactive),-2% (inactive),50.7% (inactive),-20% (inactive),-20% (inactive),55.1% (inactive),-18% (inactive),-18% (inactive),69.5% (inactive)
N=C(N)SCc1ccc(Cl)c2ccccc12 (tested in a mixture with another compound),12% (inactive) and 8% (inactive),94% (active) and 60% (inactive),98.8% (active) and 90% (active),1% (inactive) and -15% (inactive),58% (inactive) and 35% (inactive),98.6% (active) and 89.5% (active),-6% (inactive) and -9% (inactive),93% (active) and 51% (inactive),98.5% (active) and 92.5% (active),-40% (inactive) and -1% (inactive),94% (active) and 38% (inactive),94.8% (active) and 57% (inactive),-21% (inactive) and -5% (inactive),72% (active) and 66% (inactive),98.2% (active) and 92.8% (active),2% (inactive) and -3% (inactive),91% (active) and 88% (active),98.7% (active) and 96% (active)
CCCCCCCCC(=O)[O][Hg][c]1ccccc1,99% (active),99% (active),99.5% (active),100% (active),100% (active),99.7% (active),100% (active),99% (active),99.7% (active),99% (active),99% (active),99.3% (active),99% (active),100% (active),99.1% (active),99% (active),100% (active),99.5% (active)
C[n+]1c(/C=C/c2ccc(O)c(O)c2)[se]c2ccccc21,12% (inactive),72% (active),77.7% (active),3% (inactive),80% (active),70.6% (active),48% (inactive),81% (active),82.7% (active),19% (inactive),53% (inactive),66.9% (inactive),-3% (inactive),61% (inactive),56.1% (inactive),18% (inactive),80% (active),77% (active)
Cc1ccc2ccccc2c1NC1=NCCO1,24% (inactive),45% (inactive),-15.6% (inactive),25% (inactive),20% (inactive),-10.9% (inactive),21% (inactive),11% (inactive),-5.65% (inactive),17% (inactive),26% (inactive),17% (inactive),18% (inactive),6% (inactive),11.8% (inactive),30% (inactive),17% (inactive),-10.1% (inactive)
COC(=O)C(Cl)(Br)CCl (centres undefined),13% (inactive),85% (active),68.5% (inactive),6% (inactive),86% (active),79.7% (active),4% (inactive),49% (inactive),42.1% (inactive),3% (inactive),65% (inactive),12.3% (inactive),9% (inactive),95% (active),43% (inactive),8% (inactive),81% (active),38.7% (inactive)
CCC[CH2][Sn]1([CH2]CCC)[S]CC[N]1S(=O)(=O)c1ccc(C)cc1,79% (active),98% (active),91.8% (active),85% (active),99% (active),94% (active),77% (active),99% (active),92.6% (active),62% (inactive),97% (active),91.5% (active),88% (active),98% (active),92.3% (active),88% (active),97% (active),92% (active)
CC(=O)Oc1cccc2c1CC(C[Se]c1ccccc1)C(=O)O2 (centres undefined),11% (inactive),40% (inactive),69.9% (inactive),8% (inactive),35% (inactive),35.5% (inactive),11% (inactive),57% (inactive),70.2% (active),3% (inactive),23% (inactive),25.4% (inactive),-7% (inactive),38% (inactive),35% (inactive),11% (inactive),66% (inactive),74.2% (active)
CC(=O)OCC1OC(OC(C)C)[CH]([Hg][S]Cc2ccccc2)C(OC(C)=O)C1OC(C)=O (centres undefined),99% (active),98% (active),54.8% (inactive),99% (active),99% (active),57.9% (inactive),94% (active),98% (active),44.6% (inactive),37% (inactive),98% (active),96.8% (active),99% (active),98% (active),98.2% (active),99% (active),97% (active),46.1% (inactive)
O=S(=O)(c1ccccc1)N1C2C3CCC(CC3)C21 (centres undefined),-1% (inactive),-4% (inactive),1.2% (inactive),-11% (inactive),-16% (inactive),2.75% (inactive),-3% (inactive),-32% (inactive),23% (inactive),-1% (inactive),3% (inactive),7.65% (inactive),14% (inactive),96% (active),76.6% (active),-13% (inactive),-5% (inactive),1.5% (inactive)
O=[n+]1c2ccccc2n([O-])c2ccccc21.[Cl][Ni][Cl],96% (active),99% (active),90.8% (active),75% (active),100% (active),92.7% (active),89% (active),99% (active),92.3% (active),33% (inactive),98% (active),90.6% (active),68% (inactive),100% (active),89% (active),92% (active),96% (active),91.9% (active)
CC(Cc1ccccc1)[N+](=O)[O-] (centres undefined),8% (inactive),70% (active),79% (active),0% (inactive),6% (inactive),-12.9% (inactive),2% (inactive),7% (inactive),-8.2% (inactive),3% (inactive),-3% (inactive),-19.6% (inactive),7% (inactive),27% (inactive),-6.9% (inactive),-1% (inactive),10% (inactive),12.1% (inactive)
